Records with an inconclusive call do not appear. Values without a mark were called inactive. Calls of active or inactive are those of the source. Calls come from the whole dose curve; as a rule, active = well fitted curve in the direction sought with a large enough effect; inconclusive = small, poorly fitted or top-dose-only effect, or another doubt; inactive = no such curve, though single readings can be large; an effect the other way counts as inactive or inconclusive.

A short description of assay [1]: qHTS of pediatric cancer cell lines to identify multiple opportunities for drug repurposing: Primary screen for Rh18 cells (AID 1347102). Note: % is set by controls: 0 for no effect and ±100 for the full control effect; nearly all actives have a fitted effect of over 65% in size. A digest of the protocol: (§1)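 Viability after 48 h compound treatment at 37C, 500-1,000 cells/well, read as ATP luminescence with CellTiter-Glo. Primary screens used 11-point (MIPE, 0.78 nM-46 µM) or 8-point (NPC, 0.59 nM-46 µM) final concentrations; follow-up screens used 11-point dilutions.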
On the technique in general: qHTS replaces the single test concentration by a dilution series.

The nature of assay [2]: qHTS of pediatric cancer cell lines to identify multiple opportunities for drug repurposing: Primary screen for OHS-50 cells (AID 1347103).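 Note: plate controls were DMSO neutral control for no effect and bortezomib positive control for full effect; nearly all actives have a fitted effect of over 40% in size.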 The gist of the method:
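Cells (500-1,000/well) rested 5 h, then received compounds for 48 h; metabolically active cells were measured by CellTiter-Glo luminescence. Final concentrations spanned up to 46 µM (MIPE, 11-point) or 0.59 nM-46 µM (NPC, 8-point) in primary screens, 11-point in follow-ups.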

Assay [3] can be described thus: qHTS of pediatric cancer cell lines to identify multiple opportunities for drug repurposing: Primary screen for RD cells (AID 1347104).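 Note: plate controls were DMSO for no effect and bortezomib for full effect; nearly all actives have a fitted effect of over 55% in size.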 The gist of the method:
(§2)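 Luminescence from CellTiter-Glo served as readout of metabolically active cells after 48 h compound exposure. Titrations: MIPE 11-point, from 0.78 nM; NPC 8-point, from 0.59 nM (final). Concentration-response curves came straight from the primary screen.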

Assay [4] can be described thus: qHTS of pediatric cancer cell lines to identify multiple opportunities for drug repurposing: Primary screen for control Hh wild type fibroblast cells (AID 1347106).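 Note: series mostly up to about 46 µM; % is set by controls: 0 for no effect and ±100 for the full control effect; a drop in luminescence marks cytotoxicity and a rise apparent proliferation; nearly all actives have a fitted effect of over 55% in size.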 The gist of the method:
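Cells (500-1,000/well) in growth media were settled 5 h at 37 degrees C, then given compounds for 48 h. Viability was read as CellTiter-Glo luminescence. Primary runs used MIPE at 11 points (0.78 nM-46 µM) and NPC at 8 points (0.59 nM-46 µM); follow-ups used 11 points.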

A short description of assay [5]: qHTS of pediatric cancer cell lines to identify multiple opportunities for drug repurposing: Primary screen for Rh30 cells (AID 1347107). Note: series mostly up to about 46 µM; % is set by controls: 0 for no effect and ±100 for the full control effect; nearly all actives have a fitted effect of over 75% in size. The gist of the method:
as §1

Assay [6] is described as follows: qHTS of pediatric cancer cell lines to identify multiple opportunities for drug repurposing: Primary screen for Rh41 cells (AID 1347108).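 Note: series mostly up to about 46 µM; luminescence drop marks cytotoxic hits; nearly all actives have a fitted effect of over 70% in size.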 The gist of the method: as §2
The nature of assay [7]: qHTS of pediatric cancer cell lines to identify multiple opportunities for drug repurposing: Primary screen for MG 63 (6-TG R) cells (AID 1347105). Note: % is set by controls: 0 for no effect and ±100 for the full control effect; nearly all actives have a fitted effect of over 50% in size. The gist of the method:
as §2

The nature of assay [8]: qHTS of pediatric cancer cell lines to identify multiple opportunities for drug repurposing: Confirmatory screen for NB1643 cells (AID 1347109).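 Note: plate controls were DMSO for no effect and bortezomib for full effect; nearly all actives have a fitted effect of over 45% in size.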 A digest of the protocol:
as §1

Assay [9] in a line: qHTS of pediatric cancer cell lines to identify multiple opportunities for drug repurposing: Confirmatory screen for A673 cells (AID 1347110). Note: potency is the fitted concentration of half-maximal effect; nearly all actives have a fitted effect of over 65% in size. A digest of the protocol: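 A673 cells at 500-1,000 cells/well were dosed 5 h after plating, in dilution series up to 46 uM final; primary runs used 8 or 11 points and confirmatory runs used 11 points. Viability was read by CellTiter-Glo luminescence after 48 h, against DMSO and 2.3 uM bortezomib controls.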

Assay [10] is described as follows: qHTS of pediatric cancer cell lines to identify multiple opportunities for drug repurposing: Confirmatory screen for SK-N-MC cells (AID 1347111).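 Note: potency is the fitted concentration of half-maximal effect; cells exposed to compound for 48 h before the readout; nearly all actives have a fitted effect of over 70% in size.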 The gist of the method:
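SK-N-MC cells at 500-1,000 cells/well in growth media were pre-incubated 5 h, then exposed to compounds at 11-point dilutions for 48 h at 37 degrees C, 5% CO2. Viability was read as CellTiter-Glo luminescence.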

Take `COc1ccc2[nH]c(S(=O)Cc3ncc(C)c(OC)c3C)nc2n1` (configuration not stated): the Potency entry in [1], in [2], in assay [3] and in assay [6] was “inactive” in each case. Besides, the call in assay [4] and in assay [5] was inactive.
Regarding `COc1ccc2cc1Oc1cc3c(cc1OC)CC[N+](C)(C)[C@H]3Cc1ccc(cc1)Oc1c(OC)c(OC)cc3c1[C@@H](C2)[N+](C)(C)CC3`, the Potency entry in [1], in [2], in [3] and in assay [6] was “inactive” throughout. In addition, the result in assay [4] and in assay [5] was inactive.
Take `NCCNCCNCCN`: the Potency entry in [1], in assay [2], in [3] and in assay [6] was “inactive” in each case. The result in assay [4] and in assay [5] was inactive.
In the case of `NC1[C@H]2CN(c3nc4c(cc3F)c(=O)c(C(=O)O)cn4-c3ccc(F)cc3F)C[C@@H]12` (some centres not stated), the Potency entry in [1], in [2] and in assay [7] was “inactive” throughout. Further, in [5], the molecule was called inactive.
`C/C(=C(\CCOP(=O)(O)O)SC(=O)c1ccccc1)N(C=O)Cc1cnc(C)nc1N`: the activity change, negative = cytotoxic in [1] is 28.8% [at 4.84 µM]; in assay [2], 12% [at 6.18 µM]; in assay [3] it was 3.8% [at 4.84 µM]; in [4] it was 4.64% [at 4.84 µM]; in assay [5], 26.4% [at 4.84 µM]; in assay [6], 27.9% [at 4.84 µM].
Consider `O=C1O[C@H]([C@@H](O)CO)C(O)=C1O`, for which the Potency result in [1], in [2], in [3] and in [6] was “inactive” in each case. Also, the molecule was called inactive in [4] and in assay [5].
With `Cc1ccc2nc(N)[nH]c(=O)c2c1Sc1ccncc1`, in assay [8], the Potency entry is “inactive”. Moreover, the Potency in assay [9] is 465 nM (active); in assay [10], 2080 nM (active).

The values are drawn from PubChem BioAssay (NCATS).
